In PubChem BioAssay (EPA / NIEHS):
Records with an inconclusive call do not appear. The source made the active and inactive calls. Rule for the calls: active = hit-call score of the fitted dose curve at least 0.9, where 1 is the maximum; inconclusive = response in the unintended direction; inactive = score below 0.9.

Assay: Tanguay_ZF_120hpf_PIG_legacy: (Legacy) Oregon State University Tanguay Lab 120 Hour Post-fertilization zebrafish Assay for Pigmentation Malformation (AID 2283650);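 note: dechorionated Tropical 5D zebrafish embryos exposed singly from 6 to 120 hpf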
Description: Tanguay_ZF_120hpf_legacy is a whole embryo, multiplexed endpoint assay using zebrafish larvae exposed for 120 hours post fertilization on a 96-well plate.Tanguay_ZF_120hpf_PIG_legacy is one of one assay component(s) measured or calculated from the Tanguay_ZF_120hpf_legacy assay. It is designed to make measurements of zebrafish development as detected with brightfield microscopy of developing zebrafish embryos.Data from the assay component Tanguay_ZF_120hpf_PIG_legacy was analyzed into 1 assay endpoints. This assay endpoint, Tanguay_ZF_120hpf_PIG_legacy, was analyzed in the positive analysis fitting direction relative to DMSO as the negative control and baseline of activity. Using a type of morphology reporter, gain-of-signal activity can be used to understand changes in developmentals as they relate to the whole embryo. To generalize the intended target to other relatable targets, this assay endpoint is annotated to the zebrafish development intended target family, where the subfamily is embryonic pigmentation.
Zebrafish husbandry: Tropical 5D wild-type adult zebrafish were housed in at an approximate density of 1000 per 100 gallon tank at the Sinnhuber Aquatic Research Laboratory, Oregon State University, Corvallis, OR. Each tank was kept at standard laboratory conditions of 28C on a 14-h light/10-h dark photoperiod in fish water consisting of reverse osmosis water supplemented with a commercially available salt (Instant Ocean). Spawning funnels were placed into the tanks the night prior, and embryos were collected and staged. To increase bioavailability, the chorion was enzymatically removed using pronase (63.6mg/ml, >/= 3.5U/mg, Sigma-Aldrich: P5147) at 4 hours post fertilization (hpf) using a custom automated dechorionator.Chemical exposures: Six hpf dechorionated embryos were placed 1 embryo per well in a 96-well plate prefilled with 90 ul of EM using automated embryo placement systems (AEPS). Ten microliters of each row of dilution plate 2 was added to 2 exposure plates. The final DMSO concentration used was 0.64% (vol/vol). Thirty-two embryos were also exposed to 5uM trimethyltin chloride (positive control). Plates were sealed to prevent evaporation and foil covered to reduce light exposure and kept in a 28C incubator. Embryos were statically exposed until 120 hpf. At 24 hpf, embryos were assessed for photomotor response using a custom photomotor response analysis tool (PRAT) and for developmental toxicity endpoints (MO24: mortality at 24 hpf, DP: developmental progression, SM: spontaneous movement, and NC: notochord distortion). At 120 hpf, locomotor activity was measured using Viewpoint Zebralab and assessed for 18 endpoints. Zebrafish acquisition and analysis program (ZAAP), a custom program designed to inventory, acquire, and manage zebrafish data, was used to collect developmental endpoints as either present or absent (i.e., binary responses were recorded). If mortality occurred for an embryo (at either 24 or 120 hpf), the non-mortality endpoints were not measured.

Structure (SMILES) | outcome
COc1ccc(OC(F)(F)F)cc1CN[C@H]1CCCN[C@H]1c1ccccc1 | inactive
CC(=O)O | inactive
CCC(C)N(C)C(=O)c1cc2ccccc2c(-c2ccccc2Cl)n1 (stereo not given) | inactive
CCCCc1nc2cccnc2n1Cc1ccc(-c2ccccc2-c2nnn[nH]2)cc1 | inactive
CCCCCCCC(=O)OC | inactive
COC(=O)CCC(=O)OC | inactive
Oc1ccc(O)cc1 | inactive
O=C1NC(=O)C(c2ccccc2)(c2ccccc2)N1 | inactive
C/C=C/C=C/C(=O)O | inactive
CCCCOC(=O)CCCCC(=O)OCCCC | inactive
CCc1nc(N)nc(N)c1-c1ccc(Cl)cc1 | inactive
CC(C)OC(=O)C(C)(C)Oc1ccc(C(=O)c2ccc(Cl)cc2)cc1 | inactive
c1ccc2occc2c1 | inactive
OCC(O)CO | inactive
N[C@@H](Cc1c[nH]c2ccccc12)C(=O)O | inactive
O=Cc1ccccc1C=O | inactive
Cc1ccc(-c2cc(C(F)(F)F)nn2-c2ccc(S(N)(=O)=O)cc2)cc1 | inactive
C#CC(O)C(CC)CCCC (stereo not given) | inactive
O=C1c2c(O)cccc2Cc2cccc(O)c21 | inactive
CC1(C)C(=O)NC(=O)N1CO | inactive

Structure (SMILES) | outcome
CCCC[C@H]1CN(CC2CCOCC2)C(=O)OC12CCN(C1(C)CCN(C(=O)c3c(C)ncnc3C)CC1)CC2 | inactive
Cc1ccc(C(C)(C)C)c(O)c1 | inactive
CC(=O)CC(c1ccccc1)c1c(O)c2ccccc2oc1=O (stereo not given) | inactive
O=[Si]=O | inactive
C/C=C/c1ccc(OC)cc1 | inactive
NC=O | inactive
O=NO | inactive
CC(C)COC(=O)CCCCC(=O)OCC(C)C | inactive
O=C(O)CN(CC(=O)O)CC(=O)O | inactive
O=C1O[C@H]([C@H](O)CO)C(O)=C1O | inactive
O=C(NS(=O)(=O)/C=C/c1cccs1)c1ccc(F)cc1Br | inactive
CCOCCOCCO | inactive
CN(C)CCCN(C)CCCN(C)C | inactive
NC(=Nc1ccccc1)Nc1ccccc1 | inactive
COc1ccc(C(=O)Nc2nc3ccccc3c(NCc3ccccc3)c2C#N)cc1 | inactive
NC1CCCCC1 | inactive
OCC(CO)n1cnc(-c2ccc(F)cc2)c1-c1ccnc(Oc2ccccc2)n1 | inactive
Oc1ccccc1O | inactive
CCCCC(CC)COC(=O)CCCCCCCC(=O)OCC(CC)CCCC (stereo not given) | inactive
Cc1occc(=O)c1O | inactive
